Tgondii IFNg: T. gondii growth inhibition with IFN-gamma, primary screen, cell-based; AID 1259416, 2018; Toxoplasma gondii growth in IFN-gamma-treated host cells; active compounds read low; activity change, negative = inhibition, % (test concentration not listed); 69,000 compounds, 3.8% hits; in the data active = activity change below about -70%, passing the limit was not always enough;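 also: host cells are HeLa cells infected with Toxoplasma gondii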
Numbers stand for hits; ! = a repeat was not active. The sample as a whole holds a higher share of hits than the screen did.

Cc1cc(NC(=O)CCCC(=O)O)no1 was read as Tgondii IFNg inactive.
For Cc1ccc(-c2nc(C)c(CCNC(=O)C(=O)Nc3ccc4c(c3)OCCO4)s2)cc1 the results were Tgondii IFNg inactive.
Screening CCn1c(C2CCNCC2)nn(CC23CC4CC(CC(C4)C2)C3)c1=O returned Tgondii IFNg inactive.
Screening Cc1ccc(C2c3[nH]c4ccccc4c3CCN2C(=O)c2ccccc2Cl)cc1 (centres undefined) returned Tgondii IFNg -118.1.
Screening N#Cc1ccc(-c2ccc([C@@H]3[C@@H]4CN(S(=O)(=O)Cc5ccccc5)C[C@H]3N4)cc2)cc1 returned Tgondii IFNg -70.6.
Screening Cn1nc2c(c1C(=O)Nc1ccc(N3CCCCC3)c(F)c1)CCCC2 returned Tgondii IFNg -95.3.
COCCN1C(=O)CCc2cc(NS(=O)(=O)c3ccc4c(c3)OCCO4)ccc21 was read as Tgondii IFNg inactive.
For CC(=O)c1cccc(NC(=O)Nc2nc(SCc3ccc(F)cc3)ns2)c1 the results were Tgondii IFNg -107.
Cc1cc(C)n(CC(C)NCc2nncn2C2CCCCC2)n1 (centres undefined) was read as Tgondii IFNg inactive.
For O=C(Nc1ccc(F)cc1F)c1c(O)c2cccnc2n(-c2ccccc2)c1=O the results were Tgondii IFNg inactive.
For Cc1oc(-c2ccc(C(=O)NCCCc3ccccc3)cc2)nc1CN1CCc2ccccc21 the results were Tgondii IFNg inactive.
CCc1c(C)[nH]n2c(=O)cc(COc3ccccc3)nc12 was read as Tgondii IFNg inactive.
`Cc1cnn(Cc2nc(-c3ccc(NC(=O)c4cc(F)ccc4Cl)cc3)oc2C)c1` gave Tgondii IFNg -89.
`Cc1ccc(NC(=O)Cn2ncc3c(N4CCC(C)CC4)ncnc32)cc1` gave Tgondii IFNg inactive.
For CCCc1cc(C(=O)N2CCCC(c3cc4ccccc4cn3)C2)n(C)n1 (centres undefined) the results were Tgondii IFNg inactive.
Cc1ccc2ccc3ccc(C)nc3c2n1 was read as Tgondii IFNg -75.9.
COc1ccc(-c2nc(Cn3c(C)nc4onc(C)c4c3=O)c(C)o2)c(OC)c1 was read as Tgondii IFNg inactive.
Screening Cc1nc(CC(=O)N2CCCC(O)(CN(C)C)CC2)cs1 (centres undefined) returned Tgondii IFNg inactive.
For Cc1nc(Nc2ccc(F)cn2)sc1C(=O)N1CCC(C(N)=O)(N2CCCCC2)CC1 the results were Tgondii IFNg inactive.
`COc1ccc(F)c(-c2cnc(-n3cnnc3)cc2C)c1` gave Tgondii IFNg -81.
For COc1ccc(-c2nc(CN3C(=O)C(O)(c4cccc(F)c4)c4ccccc43)c(C)o2)cc1 (centres undefined) the results were Tgondii IFNg -74.
`O=C(NCc1ccccc1Cl)c1c(O)c2cccnc2n(-c2ccc(F)cc2)c1=O` gave Tgondii IFNg inactive.
O=C(Cc1ccc2c(c1)CCCO2)NCc1ccccc1-n1ccnc1 was read as Tgondii IFNg inactive.
For CC1CCN(S(=O)(=O)c2ccc3c(c2)CCC(=O)N3CC(=O)Nc2ccccc2)CC1 the results were Tgondii IFNg inactive.
For CCOC(=O)c1c(C)noc1-c1csc(COc2ccc(Cl)cc2)n1 the results were Tgondii IFNg inactive.
`COc1cccc(CNC(=O)c2nc(Nc3ccccc3)c3ccccc3n2)c1` gave Tgondii IFNg inactive.
For CCN1C[C@@H]2CN(S(=O)(=O)c3cccs3)C[C@H]2C1=O the results were Tgondii IFNg inactive.
For Cc1cccc2c1C(NC(=O)c1cnn3c1CCCC3)C(=O)N2 (centres undefined) the results were Tgondii IFNg inactive.
`Cc1ccccc1NC(=O)CN(c1cc(Cl)ccc1C)S(C)(=O)=O` gave Tgondii IFNg inactive.
For CC1CCN(S(=O)(=O)c2ccc3c(ccc(=O)n3CC(=O)NC3CCCCCC3)c2)CC1 the results were Tgondii IFNg inactive.
Screening CS(=O)(=O)c1cnc(N2CCCCC2)nc1C1CCN(C(=O)Cc2ccsc2)CC1 returned Tgondii IFNg inactive.
Screening CCN1c2cc(F)ccc2C(=O)NC12CCN(C(=O)c1ccc(OC)cc1OC)CC2 returned Tgondii IFNg inactive.
`COc1c(F)cc(C2CC(=O)Nc3c2c(C(C)C)nn3C)cc1Cl` (centres undefined) gave Tgondii IFNg inactive.
`COc1ccc(-c2nc3sc4c(c3c(=O)[nH]2)CCCC4)cc1` gave Tgondii IFNg -87.
For Cc1nc2ccccc2n1CC(O)Cn1c2ccccc2c2ccccc21 (centres undefined) the results were Tgondii IFNg inactive.
Screening Cc1cccc(NC(=O)C(=O)NCCc2sc(-c3ccccc3)nc2C)c1 returned Tgondii IFNg inactive.
`Cc1nc(-c2ccccc2)nc2c1CCN(c1ncc(F)cn1)CC2` gave Tgondii IFNg inactive.
`Cc1ccsc1-c1nnc(SC2Cc3ccccc3C2=O)nc1-c1sccc1C` (centres undefined) gave Tgondii IFNg inactive.
`CC(Nc1ccc(-c2nccn2C)nn1)c1ccccc1` (centres undefined) gave Tgondii IFNg inactive.
Screening Cc1ccc(-c2nnc(-c3nc(NCCCN4CCCC4=O)c4ccccc4n3)o2)cc1 returned Tgondii IFNg inactive.
Screening COc1cccc(CN2CCN(C)C(C(=O)O)C2)c1F (centres undefined) returned Tgondii IFNg inactive.
Cc1cccc(CN2C[C@H]3[C@H](C(=O)N(C)C)CCS(=O)(=O)[C@H]3C2)c1 was read as Tgondii IFNg inactive.
For Cc1ccc(-c2coc(-c3ccc(NC(=O)CC4CCCCC4)cc3)n2)cc1 the results were Tgondii IFNg inactive.
`CCc1ccc(S(=O)(=O)N2CCC3(CC2)NCCN=C3NCc2ccc(Cl)cc2)cc1` gave Tgondii IFNg inactive.
`CCCn1ccnc1CN1CCC(O)(c2ccc3nc(C)ccc3c2)CC1` gave Tgondii IFNg inactive.
Screening COCC(=O)N1CCOCC2(CCC(Cn3cccn3)O2)C1 (centres undefined) returned Tgondii IFNg inactive.
For COc1ccc(C(=O)N2CCN(c3cccc(C(F)(F)F)c3)CC2)cc1OC the results were Tgondii IFNg -79.
CCN(C(=O)CCc1c(C)nn(-c2ccccc2)c1C)C1CCN(C)CC1 was read as Tgondii IFNg inactive.
For Cc1cccc(/C=N/Nc2cc(N3CCOCC3)nc(OCCc3ccccn3)n2)c1 the results were Tgondii IFNg -73.8.
For O=S(=O)(c1ccccc1F)N1CCc2onc(COCC3CC3)c2C1 the results were Tgondii IFNg inactive.
`c1cc(-c2cc(-c3nc4c5c(ncn4n3)CCC5)[nH]n2)cs1` gave Tgondii IFNg inactive.
For c1ccc(C(c2ccccc2)c2nc(CSc3nnnn3-c3ccccc3)no2)cc1 the results were Tgondii IFNg inactive.
`O=C(CN1CCC2(CC1)N=C(c1ccc(Cl)cc1)C(=O)N2)Nc1ccc2c(c1)OCO2` gave Tgondii IFNg inactive.

Screening results deposited in PubChem by Broad Institute.
